Pf apPOL inh – Pf-apPOL inhibitors, biochemical, fluorescence | Recombinant Pf-apPOL, molecular beacon fluorescence, 1.5 h | AID 1794808, 2022 | inhibition, % at 10 µM | hit rate 0.25% among 210,000 | Plasmodium falciparum apicoplast DNA polymerase (apPOL)
mHTT CaM bind – mutant huntingtin-calmodulin interaction inhibitors – biochemical, AlphaScreen, primary screen; P42858; hit rate 3.6% among 190,000; AlphaScreen His-mHTT/GST-CaM binding, luminescence; AID 1671202, 2021; inhibition, % at 15 µM;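 note: 0% = both proteins with DMSO and 100% = one protein alone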
Active calls of the source: *; · = no result shown. The list is not random: actives were taken first. Their share in the collection is about 3.5%. Cut-off read from the data, not from the text of the source: active = inhibition above about 50%; inactive = the rest.

SMILES	Pf apPOL inh	mHTT CaM bind
Cc1ccc2c(c1C)NC(c1ccc([N+](=O)[O-])cc1)C1CC=CC21 (centres undefined)	0	62*
CC(C)c1cc(C2CCCN2Cc2cc(Cl)ccc2O)on1 (centres undefined)	4	-30
CC1c2cccn2CCN1C(=O)Nc1ccc(F)c(Cl)c1 (centres undefined)	-2	5
CC(=O)Nc1ccc(C(=O)NCc2cccc(F)c2)c(N2CCOCC2)c1	-3	-3
Cc1cccc(CNC(=O)C2=C3CCCN3c3ccccc3S2(=O)=O)c1	-2	9
Cc1ccc(NC(=O)N2CCCC2c2cccc(F)c2)cc1F (centres undefined)	-6	-17
O=C(Nc1c(Cl)c(Cl)c(O)c(Cl)c1Cl)c1ccccc1	-10	85*
O=C1C(=Cc2ccc3c(c2)OCO3)Oc2cc(O)ccc21	-2	7
CC(C)(C)C1=CC(=NS(=O)(=O)c2ccc(F)cc2)C=C(C(C)(C)C)C1=O	-6	1
O=[N+]([O-])c1ccc2c(c1)C1C=CCC1C(c1ccc(F)cc1)N2 (centres undefined)	-3	14
CCC(=NOC(=O)NS(=O)(=O)c1ccc(C)cc1)c1ccc(-c2ccccc2F)cc1	-3	·
O=C(Cc1ccc([N+](=O)[O-])cc1)NCc1ccc2[nH]c3c(c2c1)CCCC3	28	31
Nc1ccc(-c2nc3ccc(N)cc3[nH]2)cc1	-8	22
O=C(Nc1ccc(-c2ccc([N+](=O)[O-])cc2)cc1)c1ccco1	-2	2
COc1ccc(CCN2COc3ccc4c5c(oc4c3C2)C(=O)c2ccccc2C5=O)cc1OC	-3	44
CCOc1cccc2c1OC(c1ccc(OC)c(OC)c1OC)N1N=C(c3ccc(C)o3)CC21 (centres undefined)	-15	61*
CCOc1ccc(N(CC(=O)Nc2ccccc2OCC)S(C)(=O)=O)cc1	-2	15
O=C(NCCc1c[nH]c2ccccc12)c1cc2n(n1)C(C(F)(F)F)CC(c1ccco1)N2 (centres undefined)	-2	62*
Cn1c(=O)[nH]c(=O)c2c1nc(SCC(O)CO)n2CC(N)=O (centres undefined)	65*	-3
O=C(c1ccccc1C(F)(F)F)N1CCOc2ccccc2C1	-4	-1
COc1ccc(-c2cc3ccc(OC(=O)C(C)C)cc3oc2=O)cc1	-5	-11
O=C(NCCc1ccccc1)c1n[nH]n2c1nc(=O)c1ccccc12	-3	-4
CC1=NN(C(=O)COc2cc(C)c(Cl)c(C)c2)C(O)(C(F)(F)F)C1 (centres undefined)	-3	12
Cc1ccc(C2C(C#N)=C(N)Oc3cc(O)ccc32)cc1 (centres undefined)	-6	10
CN(C)c1ccc(CNS(=O)(=O)c2ccc3[nH]c4c(c3c2)CCCCC4)cc1	0	55*
SMILES	Pf apPOL inh	mHTT CaM bind
Cc1cc(CN2CCC(CNC(=O)NCc3cccs3)CC2)c(C)o1	-3	-11
CC(C)Cn1c(=O)c2c(ncn2Cc2ccc(F)cc2)n(-c2ccccc2)c1=O	2	7
COC(=O)C(O)(c1ccc(N=Cc2ccccc2O)cc1)C(F)(F)F (centres undefined)	-19	·
Cc1ccc2ccc(C(Nc3ccccn3)c3ccsc3)c(O)c2n1 (centres undefined)	-4	76*
CCOc1ccccc1CN1CCc2nc(Nc3ccc4c(c3)OCCO4)ncc2C1	-3	83*
FC(F)(F)c1ccnc(N2CCN(C(c3ccccc3)c3ccccc3)CC2)c1	1	·
CCOc1ccc(-c2ccnc(N3CCN(C(=O)C(Cl)Cl)CC3)n2)cc1	-4	1
CCN1CCN(C(=O)CN2C(=O)/C(=C/c3ccc(C(F)(F)F)cc3)Sc3ccccc32)CC1	2	68*
CS(=O)(=O)N1CCN(C(=O)c2cc(-c3ccc4c(c3)OCO4)n[nH]2)CC1	0	-8
CC(C)CN1CCn2cc(C(=O)N3CCN(c4ccccc4)CC3)nc2C1	-6	58*
CCC(C)(C(=O)NC1CCCCC1)N(CC1CCCO1)C(=O)Cc1c[nH]c2ccccc12 (centres undefined)	-2	58*
N#CSC(C#N)Cc1ccc([N+](=O)[O-])cc1 (centres undefined)	-1	60*
CC1CC(OCC(O)CN2CCC(CN3C(=O)c4cccc5cccc(c45)C3=O)CC2)CC(C)(C)C1 (centres undefined)	77*	37
Cc1cc2c(cc1C)N[C@]1(C[C@H]3CCCC(=O)N4CC[C@@H](C1)[C@@H]34)C(=NC(C)(C)CC(C)(C)C)N2	-4	100*
CCCCC[C@H](C)N1C[C@H](COCc2ccccc2)Oc2cc(N3CCC[C@@H]3COC)ccc2S1(=O)=O	-4	-9
COc1cc(C(CC(=O)N2CCOCC2)c2c(OC)cc(OC)c3c(-c4ccccc4)cc(=O)oc23)cc(OC)c1OC (centres undefined)	-6	47
O=c1ccc(-c2ccc(F)cc2)nn1CCc1nc(-c2ccc(F)cc2)no1	-5	70*
Cc1ccc(F)c(NS(=O)(=O)c2cc3c(s2)CCN(C(=O)C2CCC2)C3)c1	-5	6
O=C(Cc1cccs1)N1CCC(Cn2c(COc3ccccc3)nc3ccccc32)CC1	-6	-7

Bioassay records as filed in PubChem.
